The list is not random: actives were taken first. Their share in the collection is about 1.3%.
GRK2 aptamer HTS: compounds blocking aptamer binding on GRK2 – biochemical, human GRK2, bead flow cytometry, HTS, primary screen. Beta-adrenergic receptor kinase 1 (Homo sapiens), P25098. FAM-aptamer displacement from GRK2. inhibition of aptamer binding, % at 10 µM. 330,000 compounds, 0.59% hits;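 active = inhibition of aptamer binding above 40%, roughly 3 SD of noise, on plates passing a quality check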;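 note: median bead fluorescence of bound FAM aptamer so fluorescent compounds give negative values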
Bfl-1 A1 inh: caspase 3/7 activation in MEF A1-2A-BIM cells, primary screen, A1 inhibitor project, cell-based, luminescence, HTS; Caspase-Glo 3/7 luminescence, 3 h; percent of clofoctol response, vehicle zero; caspase activation, % (test concentration not listed); 330,000 compounds, 0.066% hits; AID 2462, 2010;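 active = over half of replicate activation scores above 10%, or exactly half above 10 with the replicate mean above 10; inconclusive = replicate mean below 10 yet half the replicates above 10; inactive = over half of replicates below 10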
NTR1 agonist: agonists of human NTR1, primary screen, imaging, U2OS cells, beta-arrestin-GFP, high content | Neurotensin receptor type 1 (Homo sapiens), P30989 | NTR1-U2OS beta-arrestin-GFP spot imaging, agonist mode | activation, % at 20 µM | 330,000 compounds, 0.17% hits | AID 493036, 2011;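 active = activation at or above 40% of the spot to cytoplasm intensity ratio, with at least 20 cells analyzed; inconclusive = wells under 20 cells, flagged as cytotoxic or low count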;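 note: 0% = DMSO without peptide and 100% = 100 nM NTR1 peptide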
Target sequence (P30989 whole entry, looked up): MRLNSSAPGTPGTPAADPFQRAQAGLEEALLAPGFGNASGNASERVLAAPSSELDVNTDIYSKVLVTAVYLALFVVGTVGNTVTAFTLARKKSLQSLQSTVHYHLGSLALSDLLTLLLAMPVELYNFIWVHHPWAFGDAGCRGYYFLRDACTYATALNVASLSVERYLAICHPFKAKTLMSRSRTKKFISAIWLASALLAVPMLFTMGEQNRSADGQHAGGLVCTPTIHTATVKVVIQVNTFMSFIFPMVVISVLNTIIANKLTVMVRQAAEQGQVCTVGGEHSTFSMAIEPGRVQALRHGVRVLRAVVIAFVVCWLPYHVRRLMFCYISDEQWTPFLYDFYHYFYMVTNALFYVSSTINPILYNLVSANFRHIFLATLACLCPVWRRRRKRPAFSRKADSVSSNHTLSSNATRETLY
VLA-4 inh: inhibition in human VLA-4 binding assay, primary screen, VLA-4 allosteric modulator project, MLPCN library, flow cytometry, VLA-4 expressing cells | inhibition, % (about 7 µM as worked out from the volumes in the protocol) | ligand binding flow cytometry | Integrin alpha-4 (Homo sapiens), P13612 | AID 2557, 2010 | 330,000 compounds, 0.2% hits; in the data active = inhibition above about 50%
B2AR ag: beta2AR agonists driving receptor internalization, primary screen, cell-based, FAP fluorogen, flow cytometry; Beta-2 adrenergic receptor (Homo sapiens), P07550; response, % (no concentration beside the values); 340,000 compounds, 0.43% hits; Am2.2-beta2AR cells; AID 504454, 2011;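 active = response above a set limit, near 3 SD of response in nonfluorescent compounds, cut at about 42% in these data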
GRK2 inh confirm: GRK2 aptamer-displacing inhibitors, retest, confirmation, biochemical, cherry pick 1, bead flow cytometry; shares compounds with GRK2 aptamer HTS; bead-bound GRK2, FAM-aptamer displacement; aptamer displacement, % at 10 µM; 2,000 compounds, 4% hits; AID 504451, 2011;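 active = aptamer displacement above 40%, near three times the noise of non-fluorescent compounds, on plates passing quality checks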;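 note: negative values mostly reflect intrinsic compound fluorescence rather than true enhancement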
Aptamer quench: counter-screen for GRK2 aptamer inhibitors: fluorescent aptamer quenchers; 110 tested, under 10 active; AID 504521; fluorescence change (kMESF span), kMESF (concentration not given with the values); shares compounds with GRK2 aptamer HTS; Fluorescent RNA aptamer beads, quenching, flow cytometry; active compounds read high;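 active = compounds whose bead fluorescence drops by more than 37 kMESF across the dose range, marking them as dye quenchers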
Aptamer quench SP: quenches fluorescent RNA aptamer, GRK2 hit artifact | shares compounds with GRK2 aptamer HTS | fluorescence response (% of DMSO), % at 10 µM | 2,000 tested, under 10 active | Carboxyfluorescein RNA aptamer on beads, flow cytometry quenching; active compounds read low;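 active = compounds that quench the bead-bound fluorescent RNA probe, cutting fluorescence to under half of the solvent control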;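 note: counterscreen run without GRK2 so only probe quenching by compound is measured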
GRK2 confirm 2: GRK2 aptamer-displacing inhibitors, hit retest, confirmation, biochemical, cherry pick 2, bead flow cytometry | shares compounds with GRK2 aptamer HTS | bead-bound GRK2, FAM-aptamer displacement | inhibition of aptamer binding, % at 10 µM | 360 tested, under 10 active | AID 504782, 2011;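 active = inhibition of aptamer binding above 40%, about triple the noise seen with nonglowing compounds, on plates passing quality control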;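 note: negative values mostly come from compounds that fluoresce themselves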
FAM quench SP: quenches fluorescent RNA aptamer, GRK2 hit artifact | shares compounds with GRK2 aptamer HTS | carboxyfluorescein RNA aptamer beads, flow cytometry quenching; active compounds read low | fluorescence response vs DMSO, % at 10 µM | 360 tested, under 10 active | AID 588494;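 active = response vs DMSO under 50%, meaning signal dropped by over half, treated as fluorescence quencher; inconclusive = no clear call, values can overlap the other calls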;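 note: labelled aptamer on streptavidin beads without GRK2 as a quench counter-screen; 100% = bead fluorescence of DMSO wells and lower means quenching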
The depositor's hits bear a star; i = inactive; u = inconclusive; x = not tested or not shown.

SMILES | GRK2 aptamer HTS | Bfl-1 A1 inh | NTR1 agonist | VLA-4 inh | B2AR ag | GRK2 inh confirm | Aptamer quench SP | others
O=C(CC1SC(N2CCCCC2)=NC1=O)Nc1cccc(C(=O)NCc2ccccc2)c1 (stereo unspecified) | 3 | 1 | 2 | -3 | 3 | -1 | 99
CCc1ccc(-c2ccc(SCc3ccccn3)nn2)cc1 | 1 | -2 | 6 | 0 | 2 | x | x
COc1ccc(S(=O)(=O)Nc2ccc3c(c2)n(C)c(=O)n3C)cc1 | 19 | 1 | -1 | -4 | -2 | 1 | 67
CC(=O)O[C@@H](C[C@@H](C)C1=C2C[C@H](O)C3[C@@]4(C)CCC(=O)C(C)(C)C4CC[C@]3(C)[C@@]2(C)CC1)[C@H]1OC1(C)C (stereo partly specified) | x | x | x | x | 8 | x | x
COc1ccc(-c2cc(C(=O)Nc3cccc(C(C)=O)c3)no2)cc1 | 0 | x | 1 | -6 | 1 | -1 | 99
Cc1cccc(NC(=O)c2nc[nH]c2C(=O)N[C@@H](Cc2ccccc2)C(=O)OCc2ccccc2)c1 | 51* | 0 | 29 | 4 | 17 | -2 | 103 | GRK2 confirm 2=-17;FAM quench SP=92
O=C1/C(=C/C=C/c2ccco2)SC(=S)N1NS(=O)(=O)c1ccccc1 | 95* | 1 | 0 | 0 | 26 | 9 | 96
COc1cc(C2OCC3C(c4ccc(OC5OC(CO)C(O)C(O)C5O)c(OC)c4)OCC23)ccc1O (stereo unspecified) | 0 | 0 | 0 | -17 | -2 | 1 | 98
Cc1cccc(N(CC(N)=O)S(C)(=O)=O)c1C | 23 | 0 | 1 | 18 | -5 | 2 | 97
CCSc1nnc(NC(=O)C2CSC3(C)CCC(=O)N23)s1 (stereo unspecified) | 4 | 2 | 0 | 7 | 11 | x | x
Cc1ccc(/C=N/Nc2cc(C)nc(NCc3ccccc3)n2)cc1 | 0 | 0 | 25 | 2 | 5 | x | x
CN(C)c1ccc(/C=C/c2nc3ccccc3c(=O)n2-c2ccc(C(=O)O)cc2)cc1 | 7 | 1 | -1 | -133 | -101 | -4 | 102
CCCCCCN[C@H]1CCC2C3CC=C4C[C@@H](O)CC[C@]4(C)C3CC[C@@]21C (stereo partly specified) | 0 | 0 | 4 | 2 | 17 | x | x
CCOC(=O)C1=C(C)Nc2nc(SCc3cccnc3)nn2C1c1ccc(OC)cc1 (stereo unspecified) | 55* | -1 | 0 | -11 | -11 | 2 | 100
C/C(=N\OCc1ccccc1C#N)c1cc2ccccc2o1 | 47* | 0 | 1 | 1 | 4 | -11 | 100
Cc1ccc(CNC(=O)c2ccc(NC(=O)C3=CSCCO3)cc2)cc1 | 2 | 0 | -1 | 2 | 4 | x | x
CC(=O)Nc1ccc(C(=O)NNC(=O)C2C3CCCCC32)cc1 (stereo unspecified) | 0 | 1 | 1 | -2 | 1 | x | x
N/C(=N\OC(=O)C1CCCCC1)c1ccccn1 | 83* | -4 | 0 | 6 | -11 | -5 | 101
O=C(O)c1cc(O)ccc1O | x | x | x | x | 0 | x | x
O=C(Nc1cccc(NC(=O)c2ccc(-c3ccc(Br)cc3)o2)c1)c1ccccc1 | 90* | -1 | 1 | 10 | 5 | -1 | 93
Brc1ccc(-c2ccc(/C=N/Nc3nc(N4CCOCC4)nc(N4CCOCC4)n3)o2)cc1 | 5 | 0 | 14 | -5 | 8 | x | x
Cc1ccc(S(=O)(=O)CC(=O)Nc2ccc(Cl)cn2)cc1 | 0 | 1 | 0 | 14 | 0 | x | x
Cc1ccc2c([N+](=O)[O-])cccc2n1 | 27 | 1 | 0 | -2 | -7 | x | x
COc1ccc(C2c3ccc(O)cc3Oc3ncn4nc(-c5ccco5)nc4c32)cc1OC (stereo unspecified) | 57* | 0 | 2 | 9 | -6 | 3 | 99
O=C(O)C1CCCCC1C(=O)Nc1cccc(Br)c1 (stereo unspecified) | 86* | 0 | -3 | 39 | 1 | 93* | 92 | Aptamer quench=0.2
SMILES | GRK2 aptamer HTS | Bfl-1 A1 inh | NTR1 agonist | VLA-4 inh | B2AR ag | GRK2 inh confirm | Aptamer quench SP | others
Cn1c(SCc2cccc([N+](=O)[O-])c2)nc2ccccc2c1=O | 47* | -1 | 4 | 0 | 0 | -1 | 100
O=C(O)CCC(=O)NC1CCCCCCC1 | 65* | 0 | 0 | 2 | 4 | 0 | 104
COc1ccc(C(=O)Nc2ccc(N3CCCCCC3)cc2)cc1S(=O)(=O)N1CCOCC1 | 0 | 0 | 2 | -11 | 16 | x | x
O=C(CCS(=O)(=O)c1ccccc1)Nc1nnc(C(F)(F)F)s1 | 25 | 0 | 0 | -6 | -2 | 9 | 102
COC(=O)c1noc(C)c1-c1ccnn1C(=O)c1ccc(C)cc1 | 97* | 1 | 0 | 21 | 4 | 0 | 46*
O=C1NC(=O)C(Cc2ccc(Cl)cc2)(c2ccccc2)N1 (stereo unspecified) | x | x | x | x | -1 | x | x
CCCCN1CC[C@H]2C=CC[C@@H](C(=O)Nc3nccs3)[C@H]2C1=O | x | 0 | 0 | x | -5 | x | x
CC(C)=NN1C(c2nonc2N)=NOC1(C)C | 39 | -1 | -1 | 5 | -4 | -4 | 104
COc1ccccc1Oc1c(C)oc2c(CN3CCOCC3)c(O)ccc2c1=O | 58* | 0 | -2 | 7 | -10 | 3 | 99
Cc1ccc(-c2ccccc2)n1-c1ccc(C(=O)O)cc1 | 51* | 0 | 0 | -10 | 7 | -3 | 96 | GRK2 confirm 2=-7;FAM quench SP=103
